From article PMC12820563, “FoxP3 forms a head-to-head dimer in vivo and stabilizes its multimerization on adjacent microsatellites”
In all, about 16,000 sequences were measured (“rpm ratio (pull-down/input)”: median about 0.5, highest 2% from about 5.5 on). The list comes from a sample in which the highest values are over-represented; it also holds similar and randomly drawn sequences.

The sequences below were run against T1, MBP-FoxP3dN (Mus musculus, UniProt Q99JB6 188-423) (assay: PD-seq (MBP pull-down with sequencing); 20 mM Tris-HCl pH 7.5, 100 mM NaCl, 1.5 mM MgCl2, 0.4 uM protein, 0.1 uM dsDNA library, 30 min, room temperature, amylose pull-down; high values mean tight binding). Conditions: protein: recombinant; tags: His6-MBP; chain copies: 2; dsDNA, one strand shown.
T1 sequence: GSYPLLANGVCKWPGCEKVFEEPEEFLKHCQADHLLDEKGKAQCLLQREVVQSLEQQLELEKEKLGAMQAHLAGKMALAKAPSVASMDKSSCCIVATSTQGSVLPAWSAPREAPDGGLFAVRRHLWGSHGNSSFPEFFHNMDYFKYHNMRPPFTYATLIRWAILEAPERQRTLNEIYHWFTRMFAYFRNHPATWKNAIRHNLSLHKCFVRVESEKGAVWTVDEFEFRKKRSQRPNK
In short: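 Binding is the reads-per-million enrichment of pull-down relative to input, pooled across replicates. For this, 0.4 µM His6-MBP-tagged mouse FoxP3 or FoxP1 fragment lacking the N-terminus, made in E. coli, was incubated with 0.1 µM Klenow-filled double-stranded degenerate DNA library for 30 min at room temperature in Tris pH 7.5 buffer with NaCl and MgCl2. Complexes bound to amylose resin were washed three times before proteinase K released the DNA for PCR barcoding and Illumina sequencing.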

| Sequence | binding signal |
| --- | --- |
| GATGATTGTTCTCCCAGCTGATGAATTGTTATTGTCGAGTAAACAAATTTTCCTAATCTTTCTGTTCAAGCGCCATCTAC | 6.63 RPM ratio (pull-down/input) |
| GATGATTGTTCTCCCAGCTGATGAATTTTGGCTCTCGAGTAAACAAATTTTCCTAATCTTTCTGTTCAAGCGCCATCTAC | 0.475 RPM ratio (pull-down/input) |
| GATGATTGTTCTCCCAGCTGATGAATTCTGGCATTCGAGTAAACAAATTTTCCTAATCTTTCTGTTCAAGCGCCATCTAC | 4.83 RPM ratio (pull-down/input) |
| GATGATTGTTCTCCCAGCTGATGAATTATGCAATTCGAGTAAACAAATTTTCCTAATCTTTCTGTTCAAGCGCCATCTAC | 5.58 RPM ratio (pull-down/input) |
| GATGATTGTTCTCCCAGCTGATGAATTCTTTGTTTCGAGTAAACAAATTTTCCTAATCTTTCTGTTCAAGCGCCATCTAC | 0.575 RPM ratio (pull-down/input) |
| GATGATTGTTCTCCCAGCTGATGAATTGCATGTGTCGAGTAAACAAATTTTCCTAATCTTTCTGTTCAAGCGCCATCTAC | 2.29 RPM ratio (pull-down/input) |
| GATGATTGTTCTCCCAGCTGATGAATTTTGTATATCGAGTAAACAAATTTTCCTAATCTTTCTGTTCAAGCGCCATCTAC | 7.43 RPM ratio (pull-down/input) |
| GATGATTGTTCTCCCAGCTGATGAATTATAAGATTCGAGTAAACAAATTTTCCTAATCTTTCTGTTCAAGCGCCATCTAC | 0.351 RPM ratio (pull-down/input) |
| GATGATTGTTCTCCCAGCTGATGAATTGGCTGAATCGAGTAAACAAATTTTCCTAATCTTTCTGTTCAAGCGCCATCTAC | 0.239 RPM ratio (pull-down/input) |
| GATGATTGTTCTCCCAGCTGATGAATTATTCATTTCGAGTAAACAAATTTTCCTAATCTTTCTGTTCAAGCGCCATCTAC | 0.406 RPM ratio (pull-down/input) |
| GATGATTGTTCTCCCAGCTGATGAATTGATCAGGTCGAGTAAACAAATTTTCCTAATCTTTCTGTTCAAGCGCCATCTAC | 0.232 RPM ratio (pull-down/input) |
| GATGATTGTTCTCCCAGCTGATGAATTCGGCATTTCGAGTAAACAAATTTTCCTAATCTTTCTGTTCAAGCGCCATCTAC | 5.91 RPM ratio (pull-down/input) |
| GATGATTGTTCTCCCAGCTGATGAATTTGCAGTATCGAGTAAACAAATTTTCCTAATCTTTCTGTTCAAGCGCCATCTAC | 1.49 RPM ratio (pull-down/input) |
| GATGATTGTTCTCCCAGCTGATGAATTGTGTGCGTCGAGTAAACAAATTTTCCTAATCTTTCTGTTCAAGCGCCATCTAC | 2.16 RPM ratio (pull-down/input) |
| GATGATTGTTCTCCCAGCTGATGAATTGTTATCCTCGAGTAAACAAATTTTCCTAATCTTTCTGTTCAAGCGCCATCTAC | 2.64 RPM ratio (pull-down/input) |
| GATGATTGTTCTCCCAGCTGATGAATTGTTTTGATCGAGTAAACAAATTTTCCTAATCTTTCTGTTCAAGCGCCATCTAC | 4.03 RPM ratio (pull-down/input) |
| GATGATTGTTCTCCCAGCTGATGAATTGAATAGATCGAGTAAACAAATTTTCCTAATCTTTCTGTTCAAGCGCCATCTAC | 0.257 RPM ratio (pull-down/input) |
| GATGATTGTTCTCCCAGCTGATGAATTACGCCACTCGAGTAAACAAATTTTCCTAATCTTTCTGTTCAAGCGCCATCTAC | 6.17 RPM ratio (pull-down/input) |
| GATGATTGTTCTCCCAGCTGATGAATTCTGCTGTTCGAGTAAACAAATTTTCCTAATCTTTCTGTTCAAGCGCCATCTAC | 3.41 RPM ratio (pull-down/input) |
| GATGATTGTTCTCCCAGCTGATGAATTGCGGACATCGAGTAAACAAATTTTCCTAATCTTTCTGTTCAAGCGCCATCTAC | 0.781 RPM ratio (pull-down/input) |

| Sequence | binding signal |
| --- | --- |
| GATGATTGTTCTCCCAGCTGATGAATTATGTGTATCGAGTAAACAAATTTTCCTAATCTTTCTGTTCAAGCGCCATCTAC | 5.73 RPM ratio (pull-down/input) |
| GATGATTGTTCTCCCAGCTGATGAATTGCATGATTCGAGTAAACAAATTTTCCTAATCTTTCTGTTCAAGCGCCATCTAC | 1.35 RPM ratio (pull-down/input) |
| GATGATTGTTCTCCCAGCTGATGAATTCTATAGTTCGAGTAAACAAATTTTCCTAATCTTTCTGTTCAAGCGCCATCTAC | 0.74 RPM ratio (pull-down/input) |
| GATGATTGTTCTCCCAGCTGATGAATTCCAGCTGTCGAGTAAACAAATTTTCCTAATCTTTCTGTTCAAGCGCCATCTAC | 0.355 RPM ratio (pull-down/input) |
| GATGATTGTTCTCCCAGCTGATGAATTATGCTTGTCGAGTAAACAAATTTTCCTAATCTTTCTGTTCAAGCGCCATCTAC | 4.71 RPM ratio (pull-down/input) |
| GATGATTGTTCTCCCAGCTGATGAATTGCTTTGGTCGAGTAAACAAATTTTCCTAATCTTTCTGTTCAAGCGCCATCTAC | 1.08 RPM ratio (pull-down/input) |
| GATGATTGTTCTCCCAGCTGATGAATTATGCCTGTCGAGTAAACAAATTTTCCTAATCTTTCTGTTCAAGCGCCATCTAC | 5.87 RPM ratio (pull-down/input) |
| GATGATTGTTCTCCCAGCTGATGAATTCACTGCTTCGAGTAAACAAATTTTCCTAATCTTTCTGTTCAAGCGCCATCTAC | 0.345 RPM ratio (pull-down/input) |
| GATGATTGTTCTCCCAGCTGATGAATTTGCCCTCTCGAGTAAACAAATTTTCCTAATCTTTCTGTTCAAGCGCCATCTAC | 0.526 RPM ratio (pull-down/input) |
| GATGATTGTTCTCCCAGCTGATGAATTTCGTCCCTCGAGTAAACAAATTTTCCTAATCTTTCTGTTCAAGCGCCATCTAC | 0.799 RPM ratio (pull-down/input) |
| GATGATTGTTCTCCCAGCTGATGAATTTTGCGATTCGAGTAAACAAATTTTCCTAATCTTTCTGTTCAAGCGCCATCTAC | 2.4 RPM ratio (pull-down/input) |
| GATGATTGTTCTCCCAGCTGATGAATTACGCGCCTCGAGTAAACAAATTTTCCTAATCTTTCTGTTCAAGCGCCATCTAC | 1.67 RPM ratio (pull-down/input) |
| GATGATTGTTCTCCCAGCTGATGAATTTCTGTTTTCGAGTAAACAAATTTTCCTAATCTTTCTGTTCAAGCGCCATCTAC | 1.13 RPM ratio (pull-down/input) |
| GATGATTGTTCTCCCAGCTGATGAATTTCTTAGGTCGAGTAAACAAATTTTCCTAATCTTTCTGTTCAAGCGCCATCTAC | 0.273 RPM ratio (pull-down/input) |
| GATGATTGTTCTCCCAGCTGATGAATTTGAGCATTCGAGTAAACAAATTTTCCTAATCTTTCTGTTCAAGCGCCATCTAC | 5.36 RPM ratio (pull-down/input) |
| GATGATTGTTCTCCCAGCTGATGAATTCGCCTCCTCGAGTAAACAAATTTTCCTAATCTTTCTGTTCAAGCGCCATCTAC | 2.15 RPM ratio (pull-down/input) |
| GATGATTGTTCTCCCAGCTGATGAATTATACTTCTCGAGTAAACAAATTTTCCTAATCTTTCTGTTCAAGCGCCATCTAC | 0.492 RPM ratio (pull-down/input) |
| GATGATTGTTCTCCCAGCTGATGAATTGCGAGGGTCGAGTAAACAAATTTTCCTAATCTTTCTGTTCAAGCGCCATCTAC | 0.611 RPM ratio (pull-down/input) |
| GATGATTGTTCTCCCAGCTGATGAATTCAAGTGTTCGAGTAAACAAATTTTCCTAATCTTTCTGTTCAAGCGCCATCTAC | 0.65 RPM ratio (pull-down/input) |
| GATGATTGTTCTCCCAGCTGATGAATTGCATTATTCGAGTAAACAAATTTTCCTAATCTTTCTGTTCAAGCGCCATCTAC | 3.3 RPM ratio (pull-down/input) |
